# Measurements as given in PubChem BioAssay (NCATS).
# Results filed as inconclusive are left out. A call without a number means that no potency is given here. Active and inactive are the calls of the source. Unless noted, calls follow the shape of the dose curve; as a rule, active = well fitted curve in the direction sought with a large enough effect; inconclusive = small, poorly fitted or top-dose-only effect, or another doubt; inactive = no such curve, though single readings can be large; an effect the other way counts as inactive or inconclusive.
# Columns and labels:
# [1] = qHTS Assay for Lipid Storage Modulators (AID 1519; calls by dose curve); conditions: Drosophila S3 cells, BODIPY lipid droplet/cell ratio, laser cytometry, cells loaded with oleic acid; for activity change, negative = inhibition: at 57.5 µM (top of the series)
# In short: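 Cells seeded at 5,000 per well were treated with compounds over a concentration series and loaded with oleic acid (400 uM, as added). Lipid droplet fluorescence (488 nm excitation, 500-530 nm channel) was read by laser-scanning cytometry and normalized to 20 uM Triacsin C.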
# [2] = biological target: DNA repair nuclease/redox regulator APEX1 (Homo sapiens) (UniProt P27695); test: qHTS Validation Assay for Inhibitors of the Human Apurinic/apyrimidinic Endonuclease 1 (APE1) (AID 1705;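 also: TAMRA fluorescence gain over two minutes as APE1 cuts a quenched THF abasic duplex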)
# In short: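 Endonuclease activity of human APE1 is followed as dequenching when the enzyme incises a tetrahydrofuran abasic site in a short duplex labelled 5'-TAMRA/3'-BHQ-2 (50 nM final), after 15 min enzyme–compound preincubation at room temperature.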
# [3] = biological target: Endonuclease 4 (Escherichia coli (strain K12)) (UniProt P0A6C1); test: Counterscreen for APE1 Inhibitors: qHTS Validation Assay for Inhibitors of Endonuclease IV (AID 1708)
# In short: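 qHTS concentration-response format; LOPAC1280 tested under APE1-screen conditions. 2 nM enzyme, 15 min compound preincubation at RT, then 50 nM TAMRA/BHQ-2 abasic substrate; kinetic fluorescence read, three reads at 60 s intervals.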
# [4] = qHTS for differential inhibitors of proliferation of Plasmodium falciparum line 7G8 (AID 1815);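 also: parasite growth measured after three days of incubation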; also: potency is read from the fitted curve at half-maximal effect
# [5] = qHTS for differential inhibitors of proliferation of Plasmodium falciparum line 3D7 (AID 1876); also: potency is read from the fitted curve at half-maximal effect
# [6] = qHTS for differential inhibitors of proliferation of Plasmodium falciparum line D10 (AID 1877);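 also: parasites grown with compound for 72 h before DNA staining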; also: potency is read from the fitted curve at half-maximal effect
# [7] = qHTS for differential inhibitors of proliferation of Plasmodium falciparum line Dd2 (AID 1882); conditions: Potency: Plasmodium falciparum Dd2 proliferation inhibition; also: nearly all actives have a fitted effect of over 65% in size; also: potency is read from the fitted curve at half-maximal effect
# In short: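 Dd2-infected erythrocytes (0.3% parasitemia, 2.5% hematocrit final) incubated with compound 72 h at 37 C, 5% CO2; lysed with saponin/Triton buffer containing SYBR Green I, incubated overnight in the dark, then read by fluorescence (485/535 nm). Normalized to 0.29 uM artemisinin and DMSO.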
# [8] = qHTS for differential inhibitors of proliferation of Plasmodium falciparum line HB3 (AID 1886); conditions: Potency: Plasmodium falciparum HB3 proliferation inhibition;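 also: parasites grown with compound for 72 h before SYBR Green readout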; also: potency is read from the fitted curve at half-maximal effect
# [9] = qHTS Assay for Modulators of Human Peripheral Myelin Protein 22 (PMP22) Expression/Activity (AID 1967; active = well fitted curve in the direction sought with a large enough effect in the signal ratio; the % refers to the signal ratio)
# In short: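 Quantitative HTS in a mouse Schwann cell line expressing dual click beetle luciferases: Pmp22 promoter (green) and control EF-alpha promoter (red). After 24h treatment, corrected green/red signal ratio gave %Activity relative to untreated cells.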
# [10] = biological target: ATP-dependent DNA helicase Q1 (Homo sapiens) (UniProt P46063); test: qHTS Validation Assay for Inhibitors of RecQ-Like Dna Helicase 1 (RECQ1) (AID 2353)
# In short: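 50 nM RECQ1T1 preincubated 15 min with compound in Tris pH 8.0 buffer with MgCl2, DTT, Tween-20 and 2.5 ug/ml poly(dI-dC); started with 200 nM TAMRA/BHQ-2 forked duplex and 2 mM ATP. Unwinding read as fluorescence (525/598 nm), two reads 2 h apart.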
# [11] = Cytometric Cell-Based qHTS for Inhibitors of the mTORC1 Signaling Pathway in MEF (Tsc2-/-, p53-/-) Cells (AID 2660);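 also: Tsc2 and p53 null MEFs carrying empty vector with compound for 24 h; percent of cells above a phospho-rpS6 to PI ratio cutoff in each well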
# In short: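 Cells are plated, treated with compound for 24 hrs at 37 degree Celsius, then fixed, blocked and immunostained for phospho-rpS6 Ser235/236. Propidium iodide counterstain follows. Per-well % positive cells is derived from the PI-normalized phospho-S6 signal.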
# [12] = High Content Imaging Cell-Based qHTS for Inhibitors of the mTORC1 Signaling Pathway in MEF (Tsc2-/-, p53-/-) Cells (AID 2666);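 also: percent of cells scored positive for phospho-rpS6 Ser235/236 immunostaining by imaging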
# In short: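 Cells were plated, dosed with compound after 24 hrs, and incubated another 24 hrs at 37 degree Celsius. Fixed cells were immunostained for phospho-rpS6 Ser235/236 and counterstained, and the normalized signal was scored as % active cells against rapamycin and DMSO controls.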
# [13] = qHTS for differential inhibitors of proliferation of Plasmodium falciparum line GB4 (AID 1816); conditions: Potency: Plasmodium falciparum GB4 proliferation inhibition;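 also: potency is read from the fitted curve at half-maximal effect; parasite growth measured after 72 h incubation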
# [14] = qHTS for differential inhibitors of proliferation of Plasmodium falciparum line W2 (AID 1883); conditions: Potency: Plasmodium falciparum W2 proliferation inhibition;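 also: potency is read from the fitted curve at half-maximal effect; parasites grown with compound for 72 h before lysis and staining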
# [15] = Counterscreen for APE1 Inhibitors: Fluorescent Dye Displacement Validation Assay (AID 1707)
# In short: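 Assay buffer: Tris-HCl pH7.5 with 50mM NaCl, 2 mM MgCl2, 0.01% Tween-20. Dye 250 nM, duplex 50 nM final. Readout: decrease in ThO endpoint fluorescence, 480 nm excitation, 540 nm emission.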
# [16] = biological target: Ferritin light chain (Equus caballus) (UniProt P02791); test: qHTS Validation Assay for Identification of Novel General Anesthetics (AID 2323)
# In short: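 Apoferritin from horse spleen (10 uM) was mixed with 1-aminoanthracene at 50% saturation in PBS, then compounds were added. After 10 min at room temperature, fluorescence was read (ex 380 nm, em 535 nm) and normalized to free-probe and complex controls.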
# [17] = measured here: cell count channel max response
# [18] = measured here: lipid channel max response
# Sequence of ATP-dependent DNA helicase Q1 (Homo sapiens) (P46063 whole entry, looked up): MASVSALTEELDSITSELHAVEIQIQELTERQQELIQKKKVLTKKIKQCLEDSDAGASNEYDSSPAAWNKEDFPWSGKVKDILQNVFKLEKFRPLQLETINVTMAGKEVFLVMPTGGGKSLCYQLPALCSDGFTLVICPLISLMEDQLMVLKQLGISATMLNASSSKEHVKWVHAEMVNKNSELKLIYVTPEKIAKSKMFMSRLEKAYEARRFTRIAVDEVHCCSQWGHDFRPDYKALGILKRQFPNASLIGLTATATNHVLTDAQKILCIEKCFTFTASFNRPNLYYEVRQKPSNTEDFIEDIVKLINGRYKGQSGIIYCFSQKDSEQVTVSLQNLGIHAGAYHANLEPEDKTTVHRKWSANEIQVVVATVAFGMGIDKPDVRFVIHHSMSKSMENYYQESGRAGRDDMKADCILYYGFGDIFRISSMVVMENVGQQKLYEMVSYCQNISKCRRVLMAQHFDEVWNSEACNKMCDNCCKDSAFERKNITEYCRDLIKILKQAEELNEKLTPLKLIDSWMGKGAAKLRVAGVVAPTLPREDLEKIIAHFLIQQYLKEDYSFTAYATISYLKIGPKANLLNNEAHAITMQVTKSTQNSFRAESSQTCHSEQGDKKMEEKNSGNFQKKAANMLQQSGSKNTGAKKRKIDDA
# Sequence of DNA repair nuclease/redox regulator APEX1 (Homo sapiens) (P27695 whole entry, looked up): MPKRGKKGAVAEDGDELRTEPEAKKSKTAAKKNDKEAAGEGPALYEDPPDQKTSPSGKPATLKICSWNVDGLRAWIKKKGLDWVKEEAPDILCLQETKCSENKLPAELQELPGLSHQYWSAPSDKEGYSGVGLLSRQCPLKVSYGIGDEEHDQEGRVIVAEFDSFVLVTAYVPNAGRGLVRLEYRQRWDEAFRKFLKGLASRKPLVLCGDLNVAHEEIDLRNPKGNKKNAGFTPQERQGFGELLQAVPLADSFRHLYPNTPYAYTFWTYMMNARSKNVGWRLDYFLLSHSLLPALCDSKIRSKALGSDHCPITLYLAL
# Sequence of Ferritin light chain (Equus caballus) (P02791 2-175 limits assumed): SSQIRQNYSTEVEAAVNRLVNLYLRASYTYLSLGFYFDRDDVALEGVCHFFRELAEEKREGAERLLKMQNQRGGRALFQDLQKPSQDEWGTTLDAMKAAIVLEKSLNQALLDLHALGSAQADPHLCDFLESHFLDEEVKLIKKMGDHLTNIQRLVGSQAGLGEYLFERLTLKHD
structure (smiles),measurement,setting,value
CCCCCCCCCCCCCCCC(=O)NCC(COP(=O)([O-])OCC[N+](C)(C)C)OCC (centres undefined),"activity change, negative = inhibition",[1],-0.558% (inactive)
same,max response,[1]; [17],-22.8%
same,max response,[1]; [18],-25%
same,Potency,[2],inactive
same,Potency,[3],inactive
same,Potency,[4],inactive
same,Potency,[5],inactive
same,Potency,[6],inactive
same,Potency,[7],inactive
same,Potency,[8],inactive
same,outcome,[9],inactive
same,Potency,[10],inactive
same,outcome,[11],inactive
same,Potency,[12],inactive
CCCCCCCC/C=C\CCCCCCCC(=O)NCCO,"activity change, negative = inhibition",[1],1.41% (inactive)
same,max response,[1]; [17],18.9%
same,max response,[1]; [18],20.6%
same,Potency,[4],3.55 µM (active)
same,Potency,[13],2.51 µM (active)
same,Potency,[5],3.98 µM (active)
same,Potency,[6],7.94 µM (active)
same,Potency,[7],8.91 µM (active)
same,Potency,[14],2.51 µM (active)
same,Potency,[8],4.47 µM (active)
same,Potency,[10],inactive
same,outcome,[11],inactive
same,Potency,[12],inactive
C[N+]1(C)CCC(OC(=O)C(c2ccccc2)c2ccccc2)CC1,outcome,[11],inactive
CC1OC1P(=O)(O)O (centres undefined),outcome,[11],inactive
same,Potency,[12],inactive
CSc1nc(N)c2ncn([C@@H]3O[C@H](COP(=O)(O)OP(=O)(O)OP(=O)(O)O)[C@@H](O)[C@H]3O)c2n1,outcome,[11],inactive
same,Potency,[12],inactive
OCC1O[C@H]([S-])[C@H](O)[C@@H](O)[C@@H]1O.[Au+] (some centres undefined),outcome,[11],inactive
CC[C@@H](C)[C@H]1O[C@]2(CC[C@@H]1C)C[C@@H]1C[C@@H](C/C=C(\C)[C@@H](O[C@H]3C[C@H](OC)[C@@H](O[C@H]4C[C@H](OC)[C@@H](O)[C@H](C)O4)[C@H](C)O3)[C@@H](C)/C=C/C=C3\CO[C@@H]4[C@H](O)C(C)=C[C@@H](C(=O)O1)[C@]34O)O2,Potency,[15],inactive
same,Potency,[4],2 µM (active)
same,Potency,[13],1.12 µM (active)
same,Potency,[5],0.794 µM (active)
same,Potency,[6],2.51 µM (active)
same,Potency,[7],1.78 µM (active)
same,Potency,[14],1 µM (active)
same,Potency,[8],1.12 µM (active)
same,Potency,[10],inactive
NC(=S)c1ccc[n+]([C@@H]2O[C@@H](COP(=O)([O-])OP(=O)(O)OC[C@H]3O[C@@H](n4cnc5c(N)ncnc54)[C@H](OP(=O)(O)O)[C@@H]3O)C(O)C2O)c1 (some centres undefined),outcome,[11],inactive
same,Potency,[12],inactive
CCc1c(C(=O)NCCc2ccc(N3CCCCC3)cc2)[nH]c2ccc(Cl)cc12,outcome,[11],inactive
same,Potency,[12],inactive
Oc1cc(O)cc(/C=C/c2ccc(O)c(O)c2)c1,Potency,[2],inactive
same,Potency,[3],inactive
same,Potency,[13],8.91 µM (active)
same,Potency,[5],10 µM (active)
same,Potency,[7],12.6 µM (active)
same,Potency,[14],10 µM (active)
same,Potency,[8],12.6 µM (active)
same,Potency,[16],inactive
same,Potency,[10],inactive
same,outcome,[11],inactive
same,Potency,[12],inactive
Nc1ncnc2c1ncn2[C@@H]1O[C@H](COP(=O)(O)OP(=O)(O)OP(=O)(O)OP(=O)(O)OC[C@@H]2O[C@H](n3cnc4c(N)ncnc43)[C@@H](O)[C@H]2O)[C@@H](O)[C@H]1O,outcome,[11],inactive
same,Potency,[12],inactive
O=C(c1ccc(OCCCc2cnc[nH]2)cc1)C1CC1,outcome,[11],inactive
same,Potency,[12],inactive
COc1cc(SC)ccc1C(=O)N1CCC(Cc2ccccc2)CC1,outcome,[11],inactive
same,Potency,[12],inactive
O=[N+]([O-])c1ccc(CSc2ncnc3c2ncn3[C@@H]2O[C@H](CO)[C@@H](O)[C@H]2O)cc1,outcome,[11],inactive
same,Potency,[12],inactive
N.N.N.N.N.N.N.N.N.N.N.N.N.N.O.O.[Ru+4].[Ru+5].[Ru+5],outcome,[11],inactive
OC[C@H]1O[C@@H](n2cnc3c(Nc4ccccc4)ncnc32)[C@H](O)[C@@H]1O,outcome,[11],inactive
same,Potency,[12],inactive
O=C(CCCCCN1CCN(c2ccccc2-c2ccccc2)CC1)NC1CCCc2ccccc21 (centres undefined),outcome,[11],inactive
same,Potency,[12],inactive
O=C1/C(=C/c2ccsc2)CC/C1=C\c1cccs1,outcome,[11],inactive
CCN(CC)c1ncnc2c1ncn2[C@@H]1O[C@H](COP(=O)(O)OP(=O)(O)C(Br)(Br)P(=O)(O)O)[C@@H](O)[C@H]1O,outcome,[11],inactive
NC(=S)NCCC[C@H](N)C(=O)O,outcome,[11],inactive
Nc1nc(Cl)nc2c1ncn2[C@@H]1O[C@H](COP(=O)(O)OP(=O)(O)OP(=O)(O)O)[C@@H](O)[C@H]1O,outcome,[11],inactive
same,Potency,[12],inactive
CNc1ncnc2c1ncn2[C@@H]1O[C@H](CO)[C@@H](O)[C@H]1O,outcome,[11],inactive
same,Potency,[12],inactive
NCC1OC(O[C@H]2[C@H](O)[C@@H](OC3C(O)C(N)CC(N)C3OC3OC(CO)C(O)C(O)C3N)O[C@@H]2CO)C(N)C(O)C1O (some centres undefined),outcome,[11],inactive
C=CC(=O)c1ccc(CCCCCC)cc1,outcome,[11],inactive
CCNC(=O)[C@H]1O[C@@H](n2cnc3c(N)nc(NCCc4ccc(CCC(=O)O)cc4)nc32)[C@H](O)[C@@H]1O,outcome,[11],inactive
same,Potency,[12],inactive
CN(C)CCCO[C@@H]1[C@H]2OC(C)(C)O[C@H]2O[C@@H]1[C@H](O)CO,outcome,[11],inactive
CNC(=O)[C@H]1O[C@@H](n2cnc3c(NCc4cccc(I)c4)ncnc32)[C@H](O)[C@@H]1O,outcome,[11],inactive
same,Potency,[12],inactive
